The values below come from PubChem BioAssay.

Experiment [1] addresses 6-phosphogluconate dehydrogenase, decarboxylating (Homo sapiens) (UniProt P52209). The experiment can be described thus: inhibition of human phosphogluconate dehydrogenase – biochemical, recombinant enzyme, NADPH absorbance, primary screen (AID 1159550;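 active = at least 20% inhibition of 6-phosphogluconate dehydrogenase activity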). The settings on record: recombinant 6PGD, NADPH absorbance 341 nm; at 10 µM; stronger effect = higher value.
Experiment [2] in a line: EMT-state selective cytotoxicity in co-culture – imaging, PC-3E GFP, TEM4-18 mCherry, primary screen (AID 1345086;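 active = compounds killing one labelled cell type while sparing the other, by normalised counts and ratio limits, not self-fluorescent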;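 for all read-outs here: cells exposed to compound for 72 h before imaging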;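 for red/green cell ratio (normalised): normalised mesenchymal count divided by normalised epithelial count so high means epithelial killing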). Conditions: PC-3E GFP / TEM4-18 mCherry co-culture, imaging cell counts, at 1 µM; for red/green cell ratio (normalised): actives lie on both sides, counts scaled to control wells, 1 = unselective.
Experiment [3] in a line: viability loss with induced miR-34 in A549 – imaging, A549 dox-inducible miR-34, nuclei and caspase counts, primary screen (AID 1347080). Conditions: A549 miR-34 inducible, Hoechst nuclei count, 48 h.
Experiment [4] can be described thus: MELAS cybrid and Rieske KO viability enhancers – cell-based, MELAS cybrids, Rieske KO mouse fibroblasts, CellTiter-Glo, primary screen (AID 1508586;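 active = mean z-score across replicates of 1.96 or higher in either the MELAS or the Rieske mutant cell line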;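 note: z relative to plate mean and SD of compound and empty wells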). The settings on record: low glucose. Background: ATP-based viability assays read luminescence as a measure of living cells.
The target of experiment [5] is Mitogen-activated protein kinase 7 (Homo sapiens) (UniProt Q13164). The experiment can be described thus: Gal4-ERK5 driven luciferase induction – cell-based, HTS, primary screen (AID 1508626;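 active = luciferase signal above three times the same-plate solvent-only control wells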;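 note: luciferase driven by Gal4-ERK5 fusion binding five Gal4 sites before minimal TATA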). Conditions: HeLa Gal4-ERK5 transactivation, 18 h, at 5 µM, stronger effect = higher value.
The nature of experiment [6]: blockers of polyQ-driven CASP3 activation – cell-based (AID 1583). Conditions: polyglutamine-induced caspase-3 activation, cell assay; stronger effect = higher value;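 tested at 10 µM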.
The nature of experiment [7]: yeast 75Q aggregation reduction – 75Q-TubU reporter (AID 1593). Conditions: Yeast 75Q polyglutamine aggregation reporter.
A short description of experiment [8]: restoration of touch response, mutant HTT neurons – whole organism, C. elegans mechanosensory neurons, N-terminal huntingtin (AID 1599). The settings on record: C. elegans polyQ-huntingtin mechanosensory neurons, stronger effect = higher value.
A short description of experiment [9]: blockers of cytochrome c efflux from mitochondria – biochemical, purified mitochondria (AID 1603).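 Note: mouse liver mitochondria challenged with calcium chloride; signal normalized to the plate average as 100%.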 Conditions: stronger effect = lower value.
Experiment [10] can be described thus: polyglutamine aggregate formation blockers (AID 1604). Conditions: polyglutamine-induced protein aggregation inhibition assay; stronger effect = higher value; tested at 2.5 µM.
Experiment [11] in a line: glutamate transport activators, MN-1 cells, MN-1 cell line (AID 1612).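 Note: tested at 1 µM final; 0% = mean of DMSO vehicle wells on each plate; positive means more glutamate uptake than control and negative means less.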 The settings on record: MN-1 motor neuron cells, stronger effect = higher value.
Experiment [12] can be described thus: GFP-Q80 aggregate reduction, neuronal-like cells, cell-based, NGF-treated PC12, GFPQ80 (AID 1614).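 Note: lower means fewer inclusions and 0 means no inclusions at all.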 The settings on record: PC12 NGF-treated GFP-polyQ80 inclusion reduction.
A short description of experiment [13]: 75Q-TubH aggregate inhibition, S. cerevisiae, yeast (AID 1616). Conditions: S. cerevisiae 75Q-TubH polyglutamine aggregation suppression; stronger effect = higher value.
Experiment [14] can be described thus: compounds altering viability of human ES cells (AID 493140; call rule not given here;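 note: cells exposed to compounds for four days before counting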). The settings on record: human embryonic stem cell survival screen; stronger effect = higher value.
Experiment [15] deals with NAD(+) hydrolase SARM1 (Homo sapiens) (UniProt Q6SZW1). As to the kind of experiment: blocking NAD cleavage by SARM1 SAM-TIR – cell lysate, NAD-Glo luminescence (AID 1508614;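 active = compound whose remaining NAD level is above about 45 nM, limit read from the data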;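 note: higher remaining NAD means stronger inhibition of SARM1 NADase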). The settings on record: SAM-TIR HEK293T lysate NADase, at 1 µM, stronger effect = higher value.
Experiment [16] in a line: P. berghei load reduction in hepatocytes – cell-based, HepG2, luciferase luminescence, HepG2 viability, primary screen (AID 624349; in the data active = parasite load remaining mostly below about 12%, no sharp cut-off; inactive = mostly above about 10%;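 note: 100% = mean of DMSO negative control wells on the same plate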). The settings on record: P. berghei liver stage in HepG2, luciferase luminescence, concentration not given here; parasite load remaining: stronger effect = lower value; viability: measured here: HepG2 viability without parasites.
[17] abbreviates: measured here: epithelial PC-3E GFP cell survival.
[18] abbreviates: measured here: mesenchymal TEM4-18 mCherry cell survival.
[19] abbreviates: stronger effect = lower value, cell number ratio, induced over uninduced.
The mark [20] stands for this setting: measured here: relative caspase fold change +Dox/-Dox.
Where [21] appears, read: measured here: total cells with miR-34 induction, stronger effect = lower value.
[22] abbreviates: measured here: total cells without miR-34 induction.
[23] abbreviates: MELAS cybrid survival, CellTiter-Glo 48 h, stronger effect = higher value.
Where [24] appears, read: Rieske KO mouse fibroblast survival, CellTiter-Glo 72 h.

“And” between values parts separate entries of the source, which are not always exact repeats. Equal entries are not always repeated. For part of these data: Potency and affinity values are given separately. The source made the active and inactive calls.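 Rule for the calls, unless noted: active = compounds whose cell count with miR-34 switched on is under 0.7 times the count with it off; inactive = the rest.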

Chain of NAD(+) hydrolase SARM1 (Homo sapiens) (Q6SZW1 whole entry, looked up): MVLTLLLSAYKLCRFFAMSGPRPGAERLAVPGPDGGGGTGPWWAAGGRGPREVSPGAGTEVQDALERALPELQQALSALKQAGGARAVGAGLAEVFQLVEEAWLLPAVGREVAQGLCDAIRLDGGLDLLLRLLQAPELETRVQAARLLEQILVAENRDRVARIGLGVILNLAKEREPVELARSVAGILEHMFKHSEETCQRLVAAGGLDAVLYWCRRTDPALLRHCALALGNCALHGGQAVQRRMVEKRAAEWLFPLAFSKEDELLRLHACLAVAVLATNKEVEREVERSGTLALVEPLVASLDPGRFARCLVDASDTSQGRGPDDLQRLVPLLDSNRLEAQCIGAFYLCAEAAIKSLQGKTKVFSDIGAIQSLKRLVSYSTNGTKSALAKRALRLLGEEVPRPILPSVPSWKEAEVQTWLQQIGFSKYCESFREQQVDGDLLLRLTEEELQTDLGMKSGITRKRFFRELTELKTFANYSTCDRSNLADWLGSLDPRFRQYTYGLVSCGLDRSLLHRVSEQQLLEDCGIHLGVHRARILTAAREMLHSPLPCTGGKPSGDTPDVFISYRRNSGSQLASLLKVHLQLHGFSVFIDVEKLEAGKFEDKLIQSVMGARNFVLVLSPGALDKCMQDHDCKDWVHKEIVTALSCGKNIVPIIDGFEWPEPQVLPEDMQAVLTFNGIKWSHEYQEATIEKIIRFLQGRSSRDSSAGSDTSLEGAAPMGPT
Chain of 6-phosphogluconate dehydrogenase, decarboxylating (Homo sapiens) (P52209 whole entry, looked up): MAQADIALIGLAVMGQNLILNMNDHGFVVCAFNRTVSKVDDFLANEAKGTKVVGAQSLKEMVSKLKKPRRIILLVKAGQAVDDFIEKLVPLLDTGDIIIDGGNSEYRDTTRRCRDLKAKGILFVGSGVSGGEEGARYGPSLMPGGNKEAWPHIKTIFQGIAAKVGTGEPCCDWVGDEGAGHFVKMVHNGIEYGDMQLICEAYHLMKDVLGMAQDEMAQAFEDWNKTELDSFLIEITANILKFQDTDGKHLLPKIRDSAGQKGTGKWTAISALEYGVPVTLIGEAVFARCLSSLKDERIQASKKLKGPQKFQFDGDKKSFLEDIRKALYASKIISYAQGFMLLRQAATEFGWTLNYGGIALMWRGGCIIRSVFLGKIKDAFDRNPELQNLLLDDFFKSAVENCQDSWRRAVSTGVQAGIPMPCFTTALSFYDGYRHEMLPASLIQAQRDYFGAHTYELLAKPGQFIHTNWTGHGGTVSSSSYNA
Chain of Mitogen-activated protein kinase 7 (Homo sapiens) (Q13164 whole entry, looked up, the tested form may be a part): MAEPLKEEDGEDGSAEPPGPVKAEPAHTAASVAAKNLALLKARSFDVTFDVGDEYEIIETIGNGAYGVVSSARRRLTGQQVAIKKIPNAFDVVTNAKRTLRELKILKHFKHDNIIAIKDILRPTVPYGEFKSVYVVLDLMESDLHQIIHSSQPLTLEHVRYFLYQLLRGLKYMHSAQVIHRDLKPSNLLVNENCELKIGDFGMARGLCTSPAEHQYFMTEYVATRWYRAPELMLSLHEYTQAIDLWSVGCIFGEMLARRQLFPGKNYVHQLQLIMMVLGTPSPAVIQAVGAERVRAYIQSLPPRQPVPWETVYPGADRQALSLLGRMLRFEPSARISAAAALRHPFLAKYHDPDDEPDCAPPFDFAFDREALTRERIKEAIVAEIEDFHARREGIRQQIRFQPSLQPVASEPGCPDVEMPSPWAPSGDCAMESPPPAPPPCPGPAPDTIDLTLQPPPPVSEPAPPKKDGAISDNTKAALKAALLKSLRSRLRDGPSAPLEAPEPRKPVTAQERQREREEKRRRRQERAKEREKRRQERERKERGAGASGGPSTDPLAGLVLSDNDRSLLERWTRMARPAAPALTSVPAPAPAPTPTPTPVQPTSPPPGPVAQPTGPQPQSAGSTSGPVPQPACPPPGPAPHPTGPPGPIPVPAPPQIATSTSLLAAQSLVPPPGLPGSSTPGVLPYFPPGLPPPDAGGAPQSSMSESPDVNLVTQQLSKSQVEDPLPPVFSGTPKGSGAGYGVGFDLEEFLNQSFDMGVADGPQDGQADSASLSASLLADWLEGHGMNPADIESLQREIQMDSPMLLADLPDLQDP

In general, inhibition refers to the drop in the measured response relative to a control, in per cent. As for `OCc1c[nH]c2ccccc12`, the inhibition in [1] was 14.9% (inactive). Further, the red/green cell ratio (normalised) in experiment [2] is 0.93 (inactive). Besides, the normalised cell number stood at 0.91 in experiment [2] (setting [17]) and 0.84 in experiment [2] (setting [18]). For the same compound, the values for the fold change in experiment [3] (setting [19]) and in [3] (setting [20]) were 0.978 (inactive) and 0.867, respectively. Moreover, the cell count in experiment [3] (setting [21]) was 8210; in [3] (setting [22]), 8390. Further, the z-score in experiment [4] (setting [23]) was -0.392 (inactive); in experiment [4] (setting [24]) it was -0.0559. In addition, the luciferase signal in experiment [5] was 88 AU (inactive).

As to `O=c1c2ccccc2oc2ccccc12`, the inhibition in [1] was 0.222% (inactive). In experiment [2], the red/green cell ratio (normalised) is 1.1 (inactive). Further, the normalised cell number came out at 0.96 in experiment [2] (setting [17]) and 1.06 in experiment [2] (setting [18]). Moreover, the fold change in [3] (setting [19]) is 0.991 (inactive); in [3] (setting [20]) it was 0.506. Further, the cell count in experiment [3] (setting [21]) is 7550; in experiment [3] (setting [22]), 7620. In addition, the z-score was -0.409 (inactive) in experiment [4] (setting [23]) and -0.0965 in experiment [4] (setting [24]). Further, the luciferase signal in experiment [5] is 64 AU (inactive).

Regarding `CN(C)CCOC(c1ccccc1)c1ccccc1` (tested in a mixture with another compound), the inhibition is 13% in experiment [6] and 11% (inactive) in [1]. Besides, the score in experiment [7] turned out to be 1.21. The same compound had a rescue above control in [8] of 26.8. Besides, the cytochrome c release ratio in experiment [9] was determined as 1.23. The compound also returned an inhibition of aggregation in experiment [10] of 69.8%. Also, the glutamate uptake change in experiment [11] was -19.1%. Further, the inclusion score in [12] was determined as 2. Also, the aggregation suppression score in [13] is 0.942. Besides, in experiment [14], the survival was 24.5 (inactive). In experiment [2], the red/green cell ratio (normalised) is 1.07 (inactive). In addition, the normalised cell number in experiment [2] (setting [17]) turned out to be 1.32; in experiment [2] (setting [18]), 1.41. The fold change was 0.893 (inactive) and 0.836 (inactive) in experiment [3] (setting [19]); 1.17 and 1.81 in [3] (setting [20]). The cell count in [3] (setting [21]) was 8830 and 11000; in experiment [3] (setting [22]) it was 9890 and 13100. Further, the z-score in [4] (setting [23]) was 0.49 (inactive); in experiment [4] (setting [24]) it was 0.296. Also, in experiment [15], the remaining NAD is 10 nM (inactive). Further, the luciferase signal in experiment [5] is 28 AU (inactive).

In general, viability refers to a read-out of living cells in per cent, often relative to untreated cells. Take `C1CNCCN1`: the results for the inhibition in [6] and in experiment [1] were 15.3% and 7.35% (inactive), respectively. The compound further showed a score in experiment [7] of 1.95. For the same compound, the rescue above control in experiment [8] was -1.97. Also, in [9], the cytochrome c release ratio worked out at 1.16. In experiment [10], this compound yielded an inhibition of aggregation of 15.4%. Further, in experiment [11], the glutamate uptake change is -12.2%. The inclusion score in experiment [12] was 2. Besides, in experiment [13], the aggregation suppression score was 1.67. Moreover, the parasite load remaining in [16] was 96.9% (inactive) and 59.4% (inactive). In experiment [16], the viability is 74.5% and 108%. Moreover, the red/green cell ratio (normalised) in experiment [2] was 1.22 (inactive). Besides, the normalised cell number stood at 0.8 in [2] (setting [17]) and 0.98 in experiment [2] (setting [18]). Besides, the fold change in experiment [3] (setting [19]) was 0.887 (inactive); in experiment [3] (setting [20]), 2.06. In addition, the results for the cell count in experiment [3] (setting [21]) and in experiment [3] (setting [22]) were 11000 and 12400, respectively. Moreover, the remaining NAD in experiment [15] is 10 nM (inactive). The luciferase signal in [5] is 560 AU (inactive).

As for `CCCCCCCCCCCCCCCC(=O)OC/C=C(C)/C=C/C=C(C)/C=C/C1=C(C)CCCC1(C)C`, the results for the inhibition in experiment [6] and in experiment [1] were -19.1% and 1.58% (inactive), respectively. Moreover, in [7], the score came out at 1.38. In experiment [8], this compound displayed a rescue above control of 3.93. In addition, the cytochrome c release ratio in experiment [9] worked out at 1.03. The inhibition of aggregation in experiment [10] is 46%. Moreover, in experiment [11], the glutamate uptake change came out at 4.94%. This compound also showed an inclusion score in experiment [12] of 2. For the same compound, the aggregation suppression score in experiment [13] was 0.6. In addition, the parasite load remaining in experiment [16] was 174% (inactive) and 50.5% (inactive). In [16], the viability was 86.2% and 95%. In addition, the red/green cell ratio (normalised) in experiment [2] was 1.41 (inactive). Further, the normalised cell number in [2] (setting [17]) is 0.95; in experiment [2] (setting [18]) it was 1.34. Further, the results for the fold change in experiment [3] (setting [19]) and in experiment [3] (setting [20]) were 0.809 (inactive) and 0.861, respectively. Also, the cell count in experiment [3] (setting [21]) came out at 9920; in experiment [3] (setting [22]), 12300. Also, the remaining NAD in experiment [15] is 10 nM (inactive). Besides, the luciferase signal in [5] is 624 AU (active).

With `CC(=O)Oc1cccc(C(=O)O)c1OC(C)=O`, the inhibition in experiment [1] is 0.748% (inactive). The red/green cell ratio (normalised) in [2] was 0.81 (inactive). Further, the normalised cell number in experiment [2] (setting [17]) was 1.05; in experiment [2] (setting [18]) it was 0.86. Besides, the remaining NAD in experiment [15] is 10 nM (inactive).

Consider `COc1ccc([C@@H]2CC(=O)c3c(O)cc(O)cc3O2)cc1O`, for which the inhibition in experiment [6] was 11%; in experiment [1], 4.68% (inactive). Also, the score in [7] turned out to be 0.56. Besides, in experiment [8], the rescue above control turned out to be 6.5. In addition, in [9], the cytochrome c release ratio came out at 0.93. Besides, in experiment [10], the inhibition of aggregation is 17%. In addition, the glutamate uptake change in experiment [11] amounted to 0%. This compound yielded an inclusion score in [12] of 2. The same compound registered an aggregation suppression score in experiment [13] of 0.264. Further, the survival in experiment [14] was 17.8 (inactive). Besides, the parasite load remaining in experiment [16] was 25.2% (inactive) and 110% (inactive). For the same compound, the viability in [16] was 46.9% and 88%. The red/green cell ratio (normalised) in experiment [2] was 0.91 (inactive). Moreover, the values for the normalised cell number in experiment [2] (setting [17]) and in experiment [2] (setting [18]) were 1.28 and 1.16, respectively. The fold change in [3] (setting [19]) was 0.922 (inactive) and 1.13 (inactive); in experiment [3] (setting [20]), 1.33 and 0.691. The cell count in experiment [3] (setting [21]) is 8710 and 6120; in experiment [3] (setting [22]), 9450 and 5440. The luciferase signal in experiment [5] is 48 AU (inactive).
